Source: the supplement of paper PMC13380429

Experiments:
[1] = test system: Vero E6 infected with SARS-CoV-2; experiment: morphology score (similarity to uninfected cells); higher = more like uninfected cells; conditions: 24 h
[2] = test system: Vero E6 infected with SARS-CoV-2; experiment: SARS-CoV-2 infection rate relative to infected DMSO; higher = more infection, active = 60 or less; conditions: 24 h

Compound	morphology score [1]	SARS-CoV-2 infection rate [2]
C=C1CC/C=C(\C)CC[C@@H]2[C@@H]1CC2(C)C [g-caryophyllene] (10 µM)	0.0545	95% (inactive)
CCCCCCCCC(=O)N[C@H](CN1CCCC1)[C@H](O)c1ccc2c(c1)OCCO2 (10 µM)	0.393	71.5% (inactive)
CC(C)NC[C@@H](O)COc1ccccc1-n1cccc1 (racemic) [isamoltane] (10 µM)	-0.204	114% (inactive)
COc1c(N2CCNC(C)C2)c(F)cc2c(=O)c(C(=O)O)cn(C3CC3)c12 (configuration not stated) [gatifloxacin] (10 µM)	0.0682	104% (inactive)
Cc1ccc2c(c1)c1c3n2CCNC3CCC1 (configuration not stated) [pirlindole] (10 µM)	0.0112	106% (inactive)
CCC(C)(Oc1ccc(C2(c3ccc(OC(C)(CC)C(=O)O)cc3)CCCCC2)cc1)C(=O)O (configuration not stated) [clinofibrate] (10 µM)	0.0154	112% (inactive)
Cc1ccc(OCCSc2ncccn2)c(Br)c1 (10 µM)	0.0756	104% (inactive)
OC[C@H]1O[C@@H](c2ccc(F)c(Cc3cc4ccccc4s3)c2)[C@H](O)[C@@H](O)[C@@H]1O [ipragliflozin-L-proline] (10 µM)	0.0125	110% (inactive)
CC(C)(C)NCC(O)CSc1nc(-c2ccc(C(N)=O)s2)cs1 (configuration not stated) [arotinolol] (10 µM)	0.0582	106% (inactive)
CCCCOc1ccc(-c2cncc(C(=O)NCc3cccnc3N3CCOCC3)c2)cc1Cl (10 µM)	-0.147	108% (inactive)
CC(=O)O[C@]1(C(C)=O)CC[C@H]2[C@@H]3C[C@H](C)C4=CC(=O)C=C[C@]4(C)[C@@]3(F)[C@@H](O)C[C@@]21C [fluorometholone-acetate] (10 µM)	0.0758	105% (inactive)
